Experimental findings from ChEMBL document CHEMBL4513216, “Probing the Open Global Health Chemical Diversity Library for Multistage-Active Starting Points for Next-Generation Antimalarials” (ACS Infect Dis, 2020) are described below.

The whole screen tested about 68,000 compounds, of which about 2,700 (4%) showed an effect of 50% or more. The entries come from a sample that favours strong results as a whole.

This experiment relates to Plasmodium berghei. The experiment in a line: Screen against P. berghei liver stage (PbLuc), transformed with Luciferase, at 2uM. In kind it is functional, HepG2. The note with it: tested at 2 uM.
Consider `COc1ccc2c(c1)OCC(CNC(=O)c1cc[nH]c1C)C2` (stereo unspecified), for which the INHIBITION was determined as 23.79%. As for `Cc1cc(C(=O)N(CC(C)C)CC(O)c2ccc(F)cc2)[nH]n1` (stereo unspecified), the INHIBITION turned out to be 51.96%. Take `CCN(CC)[C@@H]1CN(Cc2nccn2C)[C@@H]2CCCO[C@H]12`: the INHIBITION was determined as -3.53%. To `CC(C)c1ocnc1C(=O)N1CCCC(c2ccn[nH]2)C1` (stereo unspecified) belongs 70.81%; to `Cc1cc(C2CCC2)nc(NCCC23CCCN2CCC3)n1`, -44.93%; to `CNC(=O)COc1cccc(CNCc2c(C)noc2C)c1`, -16.18%.

Regarding `COCC(=O)N1CC2(CCN(c3ccccc3)C2)C1`, the INHIBITION was found to be -31.82%. `O=C(NCc1cccnc1N1CCCC(O)C1)c1ccc2[nH]nnc2c1` (stereo unspecified): the INHIBITION was 33.13%.

As for `COc1ncccc1CNC(=O)NCCNS(C)(=O)=O`, the INHIBITION is listed as 6.3%. As to `Cn1cc(CCNC(=O)NC2CCS(=O)(=O)C2)cn1` (stereo unspecified), the INHIBITION is listed as 0.3%. To `O=C(CC1CC1)N1C[C@@H]2CN(c3ccccc3)C(=O)[C@@H]2C1` belongs 28.2%; to `Clc1ccccc1CCn1ccnc1-c1cn(C2CCNCC2)nn1`, -30.83%. To `CC(NCC(=O)Nc1ccc(N2CCCCCC2)cc1)c1cccs1` (stereo unspecified) belongs 23.68%. Turning to `Cn1ccc(C(=O)NCCOc2ccc3c(c2)OCO3)cc1=O`, the INHIBITION is 25.78%. On to `Cc1nc(C2CCCN(C(=O)c3cccc4c3OCO4)C2)sc1C` (stereo unspecified), for which the INHIBITION was 7.71%. Take `CC(=O)N1CCN(C(=O)Nc2ccccc2)CC2(CC(=O)N(C)C2)C1` (stereo unspecified): the INHIBITION was 7.88%.

Consider `CCN1CCN(S(=O)(=O)N2CCc3ccccc3C2)[C@H]2CS(=O)(=O)C[C@H]21`, for which the INHIBITION was 25.37%. For `O=C(c1ccc(-n2cnnc2)cc1Cl)N1CCCC(O)(CO)CC1` (stereo unspecified) the value was 58.57%; for `CC(=O)N1CC(Cc2nccc3ccn(C)c23)C1`, 20.08%.

As to `Cc1ncc(CNC(=O)CCc2c(C)noc2C)c(C2CCCN2C)n1` (stereo unspecified), the INHIBITION stood at 58.18%. To `C1CCC(NCC2(N3CCOCC3)CCSC2)C1` (stereo unspecified) belongs -20.95%; to `O=C1CC(NS(=O)(=O)N2CCOCC2)CN1Cc1ccccc1` (stereo unspecified), 21.22%.

As to `Cc1ccc(N2CCCC(NCc3cccc4c3OCCO4)C2)nn1` (stereo unspecified), the INHIBITION was 15.13%. To `COCCN1CCC2(CCC1=O)CN(c1ccnc(SC)n1)CCN2C` (stereo unspecified) belongs 1.85%; to `CNS(=O)(=O)CCCn1nnc(-c2ccc(F)c(C)c2)n1`, 31.66%; to `COc1ccc(CNC(Cc2ccsc2)c2ncccc2C)cc1OC` (stereo unspecified), -31.69%. To `O=C(Cc1ccccn1)N1CCc2c(O)nc(-c3cnccn3)nc2C1` belongs 56.57%; to `Cc1oc(-c2ccco2)nc1CN1CCCC(Cn2cncn2)C1` (stereo unspecified), 43.7%; to `CC(NC(=O)c1cccnc1N(C)C)c1ccccc1Br` (stereo unspecified), 20.32%.

As for `O=C(NCc1cc[nH]n1)NCC(c1ccco1)N1CCCC1` (stereo unspecified), the INHIBITION is recorded as -4.1%. For `CC(=O)N1CCN(CCNc2ncc(Br)cc2C)CC1` the value was 12.43%; for `c1ccc2sc(CN3CCOC(Cn4cncn4)C3)nc2c1` (stereo unspecified), 5.72%; for `O=C(Nc1ccc2c(c1)OCO2)Nc1cnn(C2CCOCC2)c1`, -59%.

Consider `CC(C)c1nccn1Cc1cc(C(=O)NCC(F)(F)F)n[nH]1`, for which the INHIBITION is given as -7.52%. For `Cc1ccc(S(=O)(=O)NCCNC(=O)c2cncnc2C)cc1` the value was 55.25%; for `COc1ncccc1CN1CC[C@@]2(O)CCN(C(=O)C3CCC3)C[C@H]2C1`, 27.85%. For `CCS(=O)(=O)N(C)CCCNC(=O)c1cc(Cl)cc2cccnc12` the value was 61.08%; for `O=C(NCc1noc(C2CCCO2)n1)c1cn2ccsc2n1` (stereo unspecified), 22.09%; for `Clc1ccc(-c2ccc(C3CNCCO3)nc2)cc1` (stereo unspecified), 39.65%. `O=C(C1CCC1)N1CCC2(CCCN2CC2CC2)CC1`: the INHIBITION was found to be 55.66%.

For `CC1CCN(S(=O)(=O)N2Cc3ccccc3C[C@H]2C(N)=O)CC1`, the INHIBITION is given as 21.37%.

As to `Cn1cccc1C(=O)NS(=O)(=O)c1cnn(-c2ccccc2F)c1`, the INHIBITION is 25.21%. Turning to `CC(=O)NCCNC(=O)C1(N2CCCCC2)Cc2ccccc2C1`, the INHIBITION was 10.91%. For `Cc1cc(C)n(CC2CCCN2C(=O)c2ccc3c(c2)OCCO3)n1` (stereo unspecified) the value was 4.07%; for `O=C1CN(C(=O)CN(CC2CCC2)CC(F)(F)F)CCN1`, 19.92%.

Turning to `CCn1nc(C)c(CNC(=O)NCC(C)(O)c2ccc(C)o2)c1C` (stereo unspecified), the INHIBITION is given as -109.32%. Regarding `COCCN(C)C[C@@H]1CN(C(=O)c2cccc(C(F)(F)F)c2)C[C@@H]1CO`, the INHIBITION is reported as -20.58%. To `N#CCCN(C(=O)CN1CCCC1c1cccs1)c1ccccc1F` (stereo unspecified) belongs -13.06%; to `FC(F)(F)c1ccc2nc([C@H]3CCN(C4CCOCC4)C3)[nH]c2c1`, 54.16%; to `Cc1nc(CN2CCCCC2CCc2ccc(O)cc2)co1` (stereo unspecified), 0.58%. For `COc1ccc(-n2ccc(C(=O)NCCN3CCCCCC3)n2)cc1` the value was 23.42%; for `O=C(N1CCCC1)N1CCc2c(CNc3ncccn3)cncc2C1`, 34.98%.

As for `Cc1ccc(C(CNCc2ncc[nH]2)N2CCOCC2)s1` (stereo unspecified), the INHIBITION came out at 6.4%. To `CS(=O)(=O)N1Cc2nccn2CC(Cn2ncccc2=O)C1` (stereo unspecified) belongs -9.42%; to `Cc1ccccc1C(C(=O)N(C)CCc1cn[nH]c1)N(C)C` (stereo unspecified), -102.03%. For `Cc1cc(C)n(CC(C)NC2CCN(Cc3cccc(O)c3)CC2)n1` (stereo unspecified) the value was 32.71%. For `Cn1nc(C2CCCN(Cc3ccc(F)c(F)c3)C2)c2nccnc21` (stereo unspecified) the value was 38.65%; for `C[C@H](O)CNc1cc(-c2ccccc2)ncn1`, 59.56%.

Consider `Cn1nccc1CCNC(=O)[C@H]1CNC[C@H](C(=O)N2CCCC2)C1`, for which the INHIBITION is on record as 27.73%.

Regarding `O=C([C@H]1C[C@@H]2CCN(c3cccc(F)c3)C[C@H]2O1)N1CCCC1`, the INHIBITION worked out at 39.51%.

Take `NC(=O)CN1CCCC1c1csc(Nc2cnccn2)n1` (stereo unspecified): the INHIBITION is recorded as -20.73%. As for `Cc1cc(N2CCN(CCO)CC2)nc(-c2ccncc2)n1`, the INHIBITION amounted to 1.22%. As to `CN(C)CC1CN(Cc2nc(-c3ccccn3)no2)CCO1` (stereo unspecified), the INHIBITION was 69.11%. For the molecule `CC(C)C1CN(Cc2nccn2C(C)C)CCC(=O)N1CC1CC1` (stereo unspecified), the INHIBITION is given as -17.17%. Consider `COC1CCN(C(=O)CCn2cccn2)CC1`, for which the INHIBITION is 26.61%.

As for `CC(C)CN(C)Cc1nc2c(cnn2C)c(=O)[nH]1`, the INHIBITION is recorded as -29.44%.
